Bioassay records as filed in PubChem BioAssay.
In the library only some 3.4% were active in any assay of this set; here they are far more common.
MITF inh = inhibitors of human MITF. O75030. AlphaScreen MITF homodimerization, bead proximity signal. inhibition, % at 2.6 µM. 650,000 tested, 0.91% active. AID 1259374; in the data active = inhibition above about 50%;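 note: 0% = vehicle wells with protein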
Target sequence (O75030 whole entry, looked up): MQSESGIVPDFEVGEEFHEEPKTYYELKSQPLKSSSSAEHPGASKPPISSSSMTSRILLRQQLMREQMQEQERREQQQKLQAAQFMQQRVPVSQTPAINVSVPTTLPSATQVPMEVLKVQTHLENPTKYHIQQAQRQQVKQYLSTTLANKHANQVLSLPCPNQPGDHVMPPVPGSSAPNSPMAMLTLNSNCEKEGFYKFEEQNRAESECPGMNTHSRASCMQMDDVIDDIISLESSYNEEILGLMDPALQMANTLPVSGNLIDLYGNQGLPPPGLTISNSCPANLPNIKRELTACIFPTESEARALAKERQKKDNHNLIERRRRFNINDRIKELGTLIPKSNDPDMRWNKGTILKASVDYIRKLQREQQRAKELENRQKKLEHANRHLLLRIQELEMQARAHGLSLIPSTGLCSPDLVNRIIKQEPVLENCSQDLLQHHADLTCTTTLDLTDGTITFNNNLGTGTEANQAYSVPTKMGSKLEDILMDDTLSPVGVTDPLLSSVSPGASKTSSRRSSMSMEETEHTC
GPR151 activ = activators of human GPR151; Q8TDV0; activation, % at 11.2 µM; 650,000 tested, 1% active; PathHunter beta-arrestin GPR151 cells, luminescence; in the data active = activation above about 4.9%;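 note: 0% = median of compound wells and 100% = cells with positive control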
TEAD-YAP block = TEAD-YAP interaction inhibition | AID 1259422 | HEK-TIYL cells, TEAD-Gal4/YAP UAS-luciferase luminescence | inhibition, % at 9.12 µM | 640,000 tested, 1.4% active; in the data active = inhibition above about 32%;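 note: 0% = median of test compound wells and 100% = reference inhibitor wells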
FBW7 act = human FBW7 E3 ligase activation, primary screen; normalized activity (activation), % at 26.1 µM; AlphaScreen FBW7–phospho-cyclin E peptide binding, activator screen; 650,000 tested, 0.13% active; in the data active = normalized activity above about 1.9%;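 note: purified mutant Fbw7 with reduced substrate affinity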
MITF inh conf = confirmation of human MITF inhibitors. 4,700 tested, 16% active. AlphaScreen MITF homodimerization, biotin/His-MITF beads. shares compounds with MITF inh. inhibition, % at 2.6 µM;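 active = inhibition above a cutoff derived from the DMSO control wells, cut at about 28% in these data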;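 note: 0% = MITF dimer wells with DMSO only; inhibitors lower the bead chemiluminescence by keeping MITF from dimerizing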
AS interf DR = optically interferes with AlphaScreen signal in dose response; IC50, µM; 480 tested, 6% active; AlphaScreen optical interference counterscreen, cell-free; shares compounds with MITF inh; AID 1259373; call rule not given here
AS interf ctr = counter-screen: compounds optically interfering with AlphaScreen. shares compounds with MITF inh. LysRS AlphaScreen counterscreen, signal interference, triplicate. inhibition, % at 2.6 µM. 4,700 tested, 7.6% active;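 active = inhibition above a cutoff derived from the DMSO control wells, cut at about 30% in these data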
* marks the source's active call; other numbers are inactive results; ! = not active in a repeat.

Screening NCC(=O)N1CCC(Nc2ccc3[nH]ncc3c2)CC1 returned MITF inh 10.6, GPR151 activ 0.9, TEAD-YAP block -8.0 and FBW7 act -0.3.
O=C1CC(N2CCN(c3ccc(Cl)cc3)CC2)C(=O)N1c1ccccc1F (configuration not stated) was read as MITF inh 2.2, GPR151 activ -0.5, TEAD-YAP block 7.8 and FBW7 act 0.1.
For CCOC(=O)C1=C(C)N(C)C(=O)NC1c1ccccc1Cl (configuration not stated) the results were MITF inh 1.8, GPR151 activ -1.7, TEAD-YAP block -2.0 and FBW7 act 0.0.
For Cc1cccc(NC2=C(C(=O)c3ccc(Cl)cc3)C(c3ccc(F)cc3)N(CCCCCC(=O)O)C2=O)c1 (configuration not stated) the results were MITF inh 79.4*, GPR151 activ 0.8, TEAD-YAP block -17.1, FBW7 act 0.3, MITF inh conf -3.4 and AS interf ctr -1.4.
C/C(=N\NC(=O)c1cccc([N+](=O)[O-])c1)c1cccs1 was read as MITF inh -3.0, GPR151 activ -0.4, TEAD-YAP block 2.2 and FBW7 act 0.0.
For Brc1c(OCCN2CCNCC2)ccc2ccccc12 the results were MITF inh 64.0*, GPR151 activ -2.7, TEAD-YAP block -10.7, FBW7 act -0.1, MITF inh conf 32.7*, AS interf DR >6.48 and AS interf ctr 16.9.
`COc1ccc(OC)c(CN2CCN(C(=O)c3cccc(Cl)c3)CC2)c1` gave MITF inh 66.3*, GPR151 activ -2.4, TEAD-YAP block 0.4, FBW7 act 0.1, MITF inh conf 3.9 and AS interf ctr 12.2.
COC(=O)c1ccc(NC(=O)CN2CCN(CC#N)CC2)cc1 was read as MITF inh 71.0*, GPR151 activ -0.9, TEAD-YAP block -6.8, FBW7 act 0.3, MITF inh conf 9.8 and AS interf ctr -2.6.
C=CCN1C(=O)/C(=C/c2ccco2)S/C1=N/S(=O)(=O)c1ccc(Cl)cc1 was read as MITF inh 87.0*, GPR151 activ 2.4, TEAD-YAP block -11.9, FBW7 act 0.0, MITF inh conf 13.3 and AS interf ctr 16.8.
Screening CC(C)(C)OC(=O)N1C(C(=O)O)CSC1c1cc2c(cc1[N+](=O)[O-])OCO2 (configuration not stated) returned MITF inh 59.8*, GPR151 activ 0.1, TEAD-YAP block -7.5, FBW7 act -0.3, MITF inh conf 71.9*, AS interf DR >6.48 and AS interf ctr -5.2.
`CN1C(=O)[C@H]2CN(C(=O)NC3CCCCC3)CCN2C(=O)[C@@H]1CO` gave MITF inh 76.4*, GPR151 activ 0.4, TEAD-YAP block -0.1, FBW7 act -0.2, MITF inh conf 71.0*, AS interf DR >6.48 and AS interf ctr -10.8.
For COc1oc(-c2ccc(C)cc2)nc1C(F)(F)F the results were MITF inh 10.0, GPR151 activ -0.8, TEAD-YAP block 14.2 and FBW7 act 1.5.
`O=[N+]([O-])c1ccc(S(=O)(=O)N2CCN(Cc3ccccc3Br)CC2)cc1` gave MITF inh 80.0*, GPR151 activ 0.3, TEAD-YAP block -6.8, FBW7 act -0.4, MITF inh conf 11.6 and AS interf ctr 9.3.
COC(=O)C1=CN(CC23CC4CC(CC(C4)C2)C3)C=C(C(=O)OC)C1c1ccc(F)cc1 was read as MITF inh 65.3*, GPR151 activ 0.1, TEAD-YAP block -2.8, FBW7 act 0.3, MITF inh conf -2.4 and AS interf ctr -1.8.
COC(=O)Cc1c(C)c2ccc(OCC(N)=O)c(C)c2oc1=O was read as MITF inh 73.0*, GPR151 activ -0.6, TEAD-YAP block -2.2, FBW7 act 0.1, MITF inh conf 11.6 and AS interf ctr 9.8.
For O/N=C1\CCCC\C1=C\c1ccco1 the results were MITF inh 4.4, GPR151 activ 1.6, TEAD-YAP block -12.8 and FBW7 act -0.1.
For C/C(=N\NC(N)=O)c1ccc([N+](=O)[O-])cc1 the results were MITF inh 1.1, GPR151 activ 3.4, TEAD-YAP block 0.7 and FBW7 act -0.1.
For C=CC[C@@H]1/C=C(\C)C[C@H](C)C[C@H](OC)[C@H]2O[C@@](O)(C(=O)C(=O)N3CCCC[C@H]3C(=O)O[C@H](/C(C)=C/[C@@H]3CC[C@@H](O)[C@H](OC)C3)[C@H](C)[C@@H](O)CC1=O)[C@H](C)C[C@@H]2OC the results were MITF inh 111.3*!, GPR151 activ -0.3, TEAD-YAP block 8.8, FBW7 act -0.2, MITF inh conf 122.2* and AS interf ctr 100.2*.
CCOc1ccc(NC(=O)c2ccc(C(=O)Nc3ccc(OCC)cc3)cc2)cc1 was read as MITF inh 8.1, GPR151 activ 3.0, TEAD-YAP block -6.0 and FBW7 act -0.2.
CC(C)CC(=O)N1CCN(C2CCC(C)CC2)CC1 (configuration not stated) was read as MITF inh 58.5*, GPR151 activ -1.6, TEAD-YAP block 2.3, FBW7 act -0.2, MITF inh conf -2.1 and AS interf ctr 11.5.
COc1cc(C(=O)NCCCC(=O)OC2CCCCC2)cc(OC)c1OC was read as MITF inh 6.6, GPR151 activ 2.4, TEAD-YAP block 14.7 and FBW7 act -0.1.
Cc1ccc(S(=O)(=O)N2CCC(O)(c3cccnc3)CC2)cc1 was read as MITF inh 32.5, GPR151 activ -1.0, TEAD-YAP block -0.8 and FBW7 act -0.3.
`CCC(=O)c1ccc(OCC(O)CN(CCO)CCO)cc1` (configuration not stated) gave MITF inh 14.3, GPR151 activ -0.6, TEAD-YAP block 4.2 and FBW7 act -0.1.
Screening CC(=O)OC1CCC2(C)C3CCC4(C)C(CC5OC6(CCC(C)CO6)C(C)C54)C3CC(=O)C2(O)C1 (configuration not stated) returned MITF inh -2.5, GPR151 activ -1.7, TEAD-YAP block -2.3 and FBW7 act 0.0.
For COCc1nc2ccccc2n1CCc1noc(-c2ccccc2OC)n1 the results were MITF inh 94.9*, GPR151 activ -1.0, TEAD-YAP block 2.4, FBW7 act 0.2, MITF inh conf 3.8 and AS interf ctr -7.0.
`O=C(O)c1cc2ncc(-c3n[nH]c(-c4cnc5cc(C(=O)O)nn5c4)c3[N+](=O)[O-])cn2n1` gave MITF inh 68.4*, GPR151 activ 0.9, TEAD-YAP block -9.3, FBW7 act -0.9, MITF inh conf 57.7*, AS interf DR >6.48 and AS interf ctr -15.1.
For COc1ccccc1C(=O)N1CCN(Cc2ccc(Cl)cc2)CC1 the results were MITF inh 55.3*, GPR151 activ -0.2, TEAD-YAP block 11.0, FBW7 act -0.2, MITF inh conf 0.7 and AS interf ctr 1.1.
Screening O=c1oc2cc(OCCc3ccccc3)ccc2c2c1CCC2 returned MITF inh 0.7, GPR151 activ 0.0, TEAD-YAP block 8.4 and FBW7 act -0.1.
Screening Cc1cccc(NCn2c(=O)oc3cc(Cl)ccc32)c1 returned MITF inh -4.1, GPR151 activ -1.0, TEAD-YAP block 0.7 and FBW7 act -0.1.
